Measured values reported in PubChem BioAssay (NCATS).
Inconclusive results are not listed. Active and inactive are the calls of the source. Calls come from the whole dose curve; as a rule, active = well fitted cell-killing curve with a large enough effect; inconclusive = small, poorly fitted or top-dose-only effect, or effect the other way; inactive = no such curve, though single readings can be large or run the other way.

Assay: Quantitative High-Throughput drug screen in 47 multiple myeloma cell lines against the NCATS MIPE library collection: EJM_DSMZ cell viability assay (AID 1918926; note: nearly all actives have a fitted effect of over 30% in size)
Settings: EJM myeloma cell viability, CellTiter-Glo ATP, 48 h; series mostly up to 45.8 µM; viability, % of control: at the top concentration
Description: PI: Beverly A. Mock Ph.D.
Laboratory of Cancer Biology and Genetics,
Center for Cancer Research, National Cancer Institute,
National Institute of Health, Bethesda, Maryland
Drug resistance and disease progression are common in multiple myeloma (MM) patients, underscoring the need for new therapeutic combinations. […] We hypothesized that effective combinations would reduce MYC expression and enhance p16 activity. […] These preclinical data identify potentially useful drug combinations for evaluation in drug-resistant MM and reveal potential mechanisms of combined drug sensitivity.
Described herein is the primary MIPE qHTS used to cherrypick compounds. Validated compounds were then further tested for potential synergistic activiy.
[1] Peat TJ, Gaikwad SM, Dubois W, Gyabaah-Kessie N, Zhang S, Gorjifard S, Phyo Z, Andres M, Hughitt VK, Simpson RM, Miller MA, Girvin AT, Taylor A, Williams D, D'Antonio N, Zhang Y, Rajagopalan A, Flietner E, Wilson K, Zhang X, Shinn P, Klumpp-Thomas C, McKnight C, Itkin Z, Chen L, Kazandijian D, Zhang J, Michalowski AM, Simmons JK, Keats J, Thomas CJ, Mock BA. Drug combinations identified by high-throughput screening promote cell cycle transition and upregulate Smad pathways in myeloma. Cancer Lett. 2023 Aug 1;568:216284. doi: 10.1016/j.canlet.2023.216284. Epub 2023 Jun 24. PMID: 37356470; PMCID: PMC10408729.
SEQUENCE No. (e.g., 1, 2, 3, etc.); […] (e.g., Cells, Incubation, Reagent, etc.); VALUE and DESCRIPTION.
1; Cells; 5 uL; white, solid bottom 1536-well Greiner assay plate.
2; Compounds; 23 nL; Kalypsis pin tool (Wako USA) equipped with a 1536-well pin head to transfer to the assay plates.
3; Incubation; 48 hours; 37C incubation.
4; Reagent;5uL; CellTiter Glo (Promega).
5; Detector; 425V; Luminescence; Viewlux PerkinElmer.
NOTES (numbers refer to Sequence numbers above)
1. The cell-based screening methods employed in this study were like those previously published. Briefly, the corresponding myeloma cell lines were screened in 1,536-well plates with 500 cells, 5-uL per well for inhibition of cell viability (assessed by measuring ATP levels with CellTiterGlo).
2. NCATS MIPE 4.0 library of approved and investigational drugs were added using the Kalypsis pin tool. Wells treated with DMSO only for 100% viability and media only wells for 0% viability were used as controls.
3. The assay plates were covered and incubated for 48 hours in a 37C, 5% CO2 incubator with controlled humidity.
4. After 48 hours, CellTilter-GloTM luminescent substrate mix (Promega) reagent was added to the assay plate and plates we incubated for 5 min at room temperature.
5. Signal was measured as median relative luminescence units on a ViewLux (PerkinElmer) multiplate reader.
[1] Heske CM, Davis MI, Baumgart JT, Wilson K, Gormally MV, Chen L, Zhang X, Ceribelli M, Duveau DY, Guha R, Ferrer M, Arnaldez FI, Ji J, Tran HL, Zhang Y, Mendoza A, Helman LJ, Thomas CJ. Matrix Screen Identifies Synergistic Combination of PARP Inhibitors and Nicotinamide Phosphoribosyltransferase (NAMPT) Inhibitors in Ewing Sarcoma. Clin Cancer Res. 2017 Dec 1;23(23):7301-7311. doi: 10.1158/1078-0432.CCR-17-1121. Epub 2017 Sep 12. PMID: 28899971; PMCID: PMC6636827.
Potency is the fitted concentration of half-maximal effect.

SMILES | viability, % of control | Potency
CCC(C)(C)C(=O)O[C@H]1C[C@@H](C)C=C2C=C[C@H](C)[C@H](CC[C@@H]3C[C@@H](O)CC(=O)O3)[C@H]21 | 89.9% (inactive) | –
OC(CCN1CCCCC1)(c1ccccc1)C1CC2C=CC1C2 (stereo not given) | 119% (inactive) | –
Oc1ccc(C2CNCCc3c2cc(O)c(O)c3Cl)cc1 (stereo not given) | 76.9% (inactive) | –
NC(N)=NC(=O)c1nc(Cl)c(N)nc1N | 120% (inactive) | –
N[C@@H]1CONC1=O | 132% (inactive) | –
O=C1CCC(N2C(=O)c3ccccc3C2=O)C(=O)N1 (stereo not given) | 103% (inactive) | –
O=C(NOC[C@H](O)CO)c1ccc(F)c(F)c1Nc1ccc(I)cc1F | 107% (inactive) | –
CC(C[N+](C)(C)C)OC(N)=O (stereo not given) | 102% (inactive) | –
CC1(C)CNc2cc(NC(=O)c3cccnc3NCc3ccncc3)ccc21 | – | 2.64 µM (active)
COc1cccc2cc(-c3nc(C4CCC(C(=O)O)CC4)n4ncnc(N)c34)[nH]c12 (stereo not given) | – | 0.187 µM (active)
CCCn1c(=O)c2[nH]c(C34CC5CC3C[C@@H](C5)C4)nc2n(CCC)c1=O | – | 16.6 µM (active)
NC(=O)c1ccc(I)c([N+](=O)[O-])c1 | 92% (inactive) | –
Cc1ccc(-n2nc(C(C)(C)C)cc2NC(=O)Nc2ccc(OCCN3CCOCC3)c3ccccc23)cc1 | – | 18.7 µM (active)
CNC[C@H](O)c1cccc(O)c1 | 97% (inactive) | –
COc1ccc(-c2ccc3c(N4CCOCC4)nc(N4C[C@@H](C)O[C@@H](C)C4)nc3n2)cc1CO | – | 1.66 µM (active)
CC(C=CC1=C(C)CCCC1(C)C)=CC=CC(C)=CC(=O)O | – | 13.2 µM (active)
CCC(C)N(C)C(=O)c1cc2ccccc2c(-c2ccccc2Cl)n1 (stereo not given) | 87.1% (inactive) | –
CCOC(=O)C1=C[C@]2(CC)CCCN3CCc4c(n1c1ccccc41)[C@@H]32 | – | 20.9 µM (active)
CNC(=O)c1ccc(N2C(=S)N(c3ccc(C#N)c(C(F)(F)F)c3)C(=O)C2(C)C)cc1F | 79.2% (inactive) | –
Fc1ccc(Cl)cc1-c1nc(Nc2ccncc2)c2nccnc2n1 | – | 8.33 µM (active)

SMILES | viability, % of control | Potency
Cn1c(=O)c(F)c(Nc2ccc(I)cc2F)c2c(=O)n(C[C@@H](O)CO)cnc21 | 78.5% (inactive) | –
COc1ccc(CCN2CCN(CCCc3ccccc3)CC2)cc1OC | 92.7% (inactive) | –
COc1ccc2c3n(c(=NC(=O)c4cccnc4)nc2c1OC)CCN3 | – | 7.43 µM (active)
Cc1cc(C=c2sc3nc4ccccc4n3c2=O)c(C)n1-c1ccccc1 | – | 6.62 µM (active)
COc1ccc([C@@H]2CC(=O)c3c(O)cc(O[C@@H]4O[C@H](CO[C@@H]5O[C@@H](C)[C@H](O)[C@@H](O)[C@@H]5O)[C@@H](O)[C@H](O)[C@@H]4O)cc3O2)cc1O | – | inactive
COc1ccc(COc2cc3oc(=O)c4cc(C(C)O)ccc4c3cc2OC)cc1 (stereo not given) | – | 16.6 µM (active)
Cc1cc(SCc2sc(-c3ccc(C(F)(F)F)cc3)nc2C)ccc1OCC(=O)O | 108% (inactive) | –
CCCc1nn(C)c2c(=O)[nH]c(-c3cc(S(=O)(=O)N4CCN(C)CC4)ccc3OCC)nc12 | 77.9% (inactive) | –
CCC(=O)N[C@H]1CC[C@H](C(=O)N(C)c2ccc(-c3nc4ccccc4o3)cc2)C1 | – | 16.6 µM (active)
Clc1ccc(Nc2nnc(Cc3ccncc3)c3ccccc23)cc1 | – | 18.7 µM (active)
Cc1oncc1C(=O)Nc1ccc(C(F)(F)F)cc1 | – | 20.9 µM (active)
CCn1cc(C(=O)O)c(=O)c2cc(F)c(N3CCNC(C)C3)c(F)c21 (stereo not given) | 111% (inactive) | –
Nc1nc2ccc(OC(F)(F)F)cc2s1 | 79% (inactive) | –
CCN(CC)CCCC(C)Nc1ccnc2cc(Cl)ccc12 (stereo not given) | 104% (inactive) | –
CC1(C)SCCN(S(=O)(=O)c2ccc(OCC#CCO)cc2)[C@@H]1C(=O)NO | 98.5% (inactive) | –
COc1ccccc1[C@H](c1cccc2ccccc12)[C@@](C)(C#N)C(=O)N1CCC(c2cccc(C(F)(F)F)c2)CC1 | – | 13.2 µM (active)
CN1CCN(CCCN2c3ccccc3Sc3ccc(C(F)(F)F)cc32)CC1 | 114% (inactive) | –
Clc1cccc(Cl)c1NC1=NCCN1 | 101% (inactive) | –
COc1cc(Oc2ccnc3cc(OC)c(OC)cc23)ccc1NC(=O)NC(C)c1nccs1 (stereo not given) | 102% (inactive) | –
Cc1[nH]c(=O)c(C#N)cc1-c1ccc2nccn2c1 | 94.4% (inactive) | –
